Common to all, as to experiment: DAPPL (digital affinity profiling via proximity ligation, sequencing); 10 mM Tris-HCl pH 7.5, 50 mM NaCl, 1 mM DTT, 4% glycerol, room temperature, 30 min; GST-TFs on glutathione beads, 16-mer random dsDNA library, 0.1% formaldehyde crosslink after washing; high values mean tight binding
One assay deals with T1, FEV (Homo sapiens, UniProt Q99581 1-238).
T1 sequence: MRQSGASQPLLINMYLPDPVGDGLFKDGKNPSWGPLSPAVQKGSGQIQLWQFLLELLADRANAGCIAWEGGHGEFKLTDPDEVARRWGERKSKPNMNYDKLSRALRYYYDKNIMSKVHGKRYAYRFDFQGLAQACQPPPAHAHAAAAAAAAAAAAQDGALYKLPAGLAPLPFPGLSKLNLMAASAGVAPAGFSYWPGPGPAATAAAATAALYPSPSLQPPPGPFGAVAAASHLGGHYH
The conditions noted are these: protein: recombinant; tags: N-terminal GST; dsDNA, one strand shown. The procedure, abridged:
(§1)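 Binding signal is defined as a hexamer's read frequency for one factor over its frequency for the tag-only sample. To obtain reads, GST-fused human transcription factors were expressed in yeast, captured on glutathione beads, barcoded with DNA and pooled with that sample. Pools met 200 nmole of a 16-mer random double-stranded DNA library in Tris/NaCl/DTT/glycerol buffer for 30 min at room temperature before washing, 0.1% formaldehyde crosslinking, proximity ligation (BsaI/T4 ligase, 1 h, 37 °C), PCR and Illumina NextSeq500 sequencing.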

The next assay addresses ETV5 (Homo sapiens, UniProt P41161 1-510). The conditions noted are these: protein: recombinant; tags: N-terminal GST; dsDNA, one strand shown. The method, boiled down: as §1
Another assay deals with HSF1 (Homo sapiens, UniProt Q00613 1-529). The conditions noted are these: protein: recombinant; tags: N-terminal GST; chain copies: 3; dsDNA, one strand shown. The procedure, abridged: as §1
The target of the next assay is T2, SPIC (Homo sapiens, UniProt Q8N5J4 1-248).
T2 sequence: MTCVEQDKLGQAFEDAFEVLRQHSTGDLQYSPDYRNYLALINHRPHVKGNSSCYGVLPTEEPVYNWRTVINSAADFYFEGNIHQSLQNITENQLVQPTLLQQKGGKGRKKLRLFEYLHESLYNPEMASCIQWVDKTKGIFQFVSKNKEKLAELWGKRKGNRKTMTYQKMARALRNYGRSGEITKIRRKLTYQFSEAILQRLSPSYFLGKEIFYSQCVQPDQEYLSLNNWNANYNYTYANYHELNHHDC
To be noted: protein: recombinant; tags: N-terminal GST; dsDNA, one strand shown. The procedure, abridged:
as §1

The target of another assay is ELF4 (Homo sapiens, UniProt Q99607 1-663). To be noted: protein: recombinant; tags: N-terminal GST; dsDNA, one strand shown. The method, boiled down: as §1
A further assay deals with T3, ELK4 (Homo sapiens, UniProt P28324-2 1-405).
T3 sequence: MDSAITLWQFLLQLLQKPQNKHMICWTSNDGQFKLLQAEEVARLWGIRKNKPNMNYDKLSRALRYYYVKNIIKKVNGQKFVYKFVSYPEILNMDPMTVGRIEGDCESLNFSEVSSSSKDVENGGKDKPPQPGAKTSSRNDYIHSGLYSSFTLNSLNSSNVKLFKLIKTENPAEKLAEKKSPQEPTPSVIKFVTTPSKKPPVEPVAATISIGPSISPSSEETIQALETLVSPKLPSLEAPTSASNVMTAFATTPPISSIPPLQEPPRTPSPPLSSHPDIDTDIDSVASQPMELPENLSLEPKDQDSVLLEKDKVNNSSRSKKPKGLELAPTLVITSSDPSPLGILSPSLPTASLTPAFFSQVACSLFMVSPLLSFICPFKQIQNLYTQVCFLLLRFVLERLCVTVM
The conditions noted are these: protein: recombinant; tags: N-terminal GST; dsDNA, one strand shown. The procedure, abridged: as §1

In a further assay the target is T4, ETV2 (Homo sapiens, UniProt O00321 1-342).
T4 sequence: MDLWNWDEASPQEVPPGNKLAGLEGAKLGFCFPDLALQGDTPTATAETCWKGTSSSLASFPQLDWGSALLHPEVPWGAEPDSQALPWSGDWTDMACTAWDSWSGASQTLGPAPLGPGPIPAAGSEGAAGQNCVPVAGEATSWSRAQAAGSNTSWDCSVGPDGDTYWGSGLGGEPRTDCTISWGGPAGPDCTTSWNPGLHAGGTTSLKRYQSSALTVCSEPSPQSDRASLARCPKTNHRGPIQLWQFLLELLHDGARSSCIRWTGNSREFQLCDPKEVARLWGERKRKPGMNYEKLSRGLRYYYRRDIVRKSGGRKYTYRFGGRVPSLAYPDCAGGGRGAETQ
The conditions noted are these: protein: recombinant; tags: N-terminal GST; dsDNA, one strand shown. The procedure, abridged: as §1

A further assay concerns the target T5, ELF3 (Homo sapiens, UniProt P78545 1-371).
T5 sequence: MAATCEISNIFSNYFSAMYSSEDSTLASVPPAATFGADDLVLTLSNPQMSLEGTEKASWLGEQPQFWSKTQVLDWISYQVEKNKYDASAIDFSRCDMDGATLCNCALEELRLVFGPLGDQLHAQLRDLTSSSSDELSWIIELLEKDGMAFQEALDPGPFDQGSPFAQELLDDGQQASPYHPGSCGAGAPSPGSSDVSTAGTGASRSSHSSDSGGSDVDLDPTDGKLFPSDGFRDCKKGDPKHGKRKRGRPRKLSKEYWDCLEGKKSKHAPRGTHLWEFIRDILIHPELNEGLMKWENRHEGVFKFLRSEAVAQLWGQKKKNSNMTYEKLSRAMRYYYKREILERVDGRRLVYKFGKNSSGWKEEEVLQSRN
The conditions noted are these: protein: recombinant; tags: N-terminal GST; dsDNA, one strand shown. The method, boiled down:
as §1

The target of another assay is CRX (Homo sapiens, UniProt O43186 1-299). The conditions noted are these: protein: recombinant; tags: N-terminal GST; dsDNA, one strand shown. The method, boiled down:
as §1

In the next assay the target is ETV1 (Homo sapiens, UniProt P50549 1-477). To be noted: protein: recombinant; tags: N-terminal GST; dsDNA, one strand shown. The method, boiled down:
as §1

For the next assay, the target named is T6, ERF (Homo sapiens, UniProt P50548 1-548).
T6 sequence: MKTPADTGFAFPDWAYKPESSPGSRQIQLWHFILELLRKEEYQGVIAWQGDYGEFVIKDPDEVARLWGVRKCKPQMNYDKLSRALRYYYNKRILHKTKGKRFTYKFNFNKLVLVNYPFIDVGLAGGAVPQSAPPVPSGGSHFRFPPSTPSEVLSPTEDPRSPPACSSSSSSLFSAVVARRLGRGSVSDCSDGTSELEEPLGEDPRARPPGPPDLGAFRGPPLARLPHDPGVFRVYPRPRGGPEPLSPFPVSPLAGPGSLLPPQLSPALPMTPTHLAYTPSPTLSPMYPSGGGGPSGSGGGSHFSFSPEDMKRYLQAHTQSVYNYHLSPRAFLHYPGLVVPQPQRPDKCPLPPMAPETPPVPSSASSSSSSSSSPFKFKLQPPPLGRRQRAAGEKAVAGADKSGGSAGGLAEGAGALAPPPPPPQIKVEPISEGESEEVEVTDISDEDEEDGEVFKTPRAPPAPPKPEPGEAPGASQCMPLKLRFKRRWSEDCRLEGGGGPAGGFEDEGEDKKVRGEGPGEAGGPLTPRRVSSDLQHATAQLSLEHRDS
To be noted: protein: recombinant; tags: N-terminal GST; dsDNA, one strand shown. The method, boiled down: as §1

Another assay has as its target T7, ETV3L (Homo sapiens, UniProt Q6ZN32 1-361).
T7 sequence: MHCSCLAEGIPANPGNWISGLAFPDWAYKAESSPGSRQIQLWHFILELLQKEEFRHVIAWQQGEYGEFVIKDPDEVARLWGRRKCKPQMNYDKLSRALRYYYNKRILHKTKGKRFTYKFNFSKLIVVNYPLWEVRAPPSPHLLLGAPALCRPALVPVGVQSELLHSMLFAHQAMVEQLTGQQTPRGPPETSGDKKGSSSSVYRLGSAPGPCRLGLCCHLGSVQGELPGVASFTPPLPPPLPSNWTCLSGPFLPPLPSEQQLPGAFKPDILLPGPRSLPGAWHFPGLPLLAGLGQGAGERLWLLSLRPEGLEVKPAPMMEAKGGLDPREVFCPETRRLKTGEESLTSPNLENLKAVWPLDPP
To be noted: protein: recombinant; tags: N-terminal GST; dsDNA, one strand shown. The procedure, abridged:
as §1

For the next assay, the target named is T8, ETS2 (Homo sapiens, UniProt P15036 1-469).
T8 sequence: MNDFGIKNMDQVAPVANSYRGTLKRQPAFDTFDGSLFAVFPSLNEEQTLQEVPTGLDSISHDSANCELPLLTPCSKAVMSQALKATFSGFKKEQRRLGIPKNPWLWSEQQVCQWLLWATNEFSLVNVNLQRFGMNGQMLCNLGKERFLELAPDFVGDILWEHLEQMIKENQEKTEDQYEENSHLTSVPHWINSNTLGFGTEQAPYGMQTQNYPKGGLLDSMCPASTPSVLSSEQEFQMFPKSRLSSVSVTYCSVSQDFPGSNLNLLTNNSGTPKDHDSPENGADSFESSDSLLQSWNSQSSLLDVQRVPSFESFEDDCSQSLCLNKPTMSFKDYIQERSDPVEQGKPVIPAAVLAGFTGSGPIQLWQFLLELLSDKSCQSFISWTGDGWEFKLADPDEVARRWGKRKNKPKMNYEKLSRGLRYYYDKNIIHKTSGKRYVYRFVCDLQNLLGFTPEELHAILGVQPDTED
To be noted: protein: recombinant; tags: N-terminal GST; dsDNA, one strand shown. The method, boiled down:
as §1

A further assay addresses T9, SPDEF (Homo sapiens, UniProt O95238 1-335).
T9 sequence: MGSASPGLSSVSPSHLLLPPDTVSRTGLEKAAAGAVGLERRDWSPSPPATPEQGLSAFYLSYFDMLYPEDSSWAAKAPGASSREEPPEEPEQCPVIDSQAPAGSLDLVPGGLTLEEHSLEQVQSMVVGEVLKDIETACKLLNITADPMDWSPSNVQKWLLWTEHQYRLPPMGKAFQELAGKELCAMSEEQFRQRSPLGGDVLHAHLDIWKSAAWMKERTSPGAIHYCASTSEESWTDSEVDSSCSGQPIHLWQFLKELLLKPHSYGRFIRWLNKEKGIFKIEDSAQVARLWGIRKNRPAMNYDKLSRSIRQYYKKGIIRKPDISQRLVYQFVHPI
To be noted: protein: recombinant; tags: N-terminal GST; dsDNA, one strand shown. The method, boiled down:
as §1

Another assay has as its target T10, ETV7 (Homo sapiens, UniProt Q9Y603 1-341).
T10 sequence: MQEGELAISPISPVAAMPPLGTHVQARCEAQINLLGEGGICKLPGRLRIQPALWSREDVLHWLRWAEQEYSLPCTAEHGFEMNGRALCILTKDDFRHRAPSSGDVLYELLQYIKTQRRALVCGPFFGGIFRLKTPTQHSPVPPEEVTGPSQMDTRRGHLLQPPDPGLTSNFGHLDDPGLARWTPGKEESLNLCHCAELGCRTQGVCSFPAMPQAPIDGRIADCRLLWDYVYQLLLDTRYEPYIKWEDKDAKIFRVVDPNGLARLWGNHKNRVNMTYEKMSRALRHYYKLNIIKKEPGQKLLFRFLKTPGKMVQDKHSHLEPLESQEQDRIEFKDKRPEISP
To be noted: protein: recombinant; tags: N-terminal GST; dsDNA, one strand shown. The procedure, abridged: as §1

The next assay concerns the target T11, ELF5 (Homo sapiens, UniProt Q9UKW6-2 1-255).
T11 sequence: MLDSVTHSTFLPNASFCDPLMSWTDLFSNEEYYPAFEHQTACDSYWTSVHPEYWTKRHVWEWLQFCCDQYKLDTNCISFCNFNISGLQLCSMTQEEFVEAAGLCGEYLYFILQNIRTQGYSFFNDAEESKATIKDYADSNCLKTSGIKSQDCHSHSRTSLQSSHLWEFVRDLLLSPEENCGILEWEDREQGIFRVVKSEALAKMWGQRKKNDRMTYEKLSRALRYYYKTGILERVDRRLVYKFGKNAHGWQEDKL
To be noted: protein: recombinant; tags: N-terminal GST; dsDNA, one strand shown. The procedure, abridged:
as §1

The target in the next assay is T12, ETV3 (Homo sapiens, UniProt P41162-2 1-143).
T12 sequence: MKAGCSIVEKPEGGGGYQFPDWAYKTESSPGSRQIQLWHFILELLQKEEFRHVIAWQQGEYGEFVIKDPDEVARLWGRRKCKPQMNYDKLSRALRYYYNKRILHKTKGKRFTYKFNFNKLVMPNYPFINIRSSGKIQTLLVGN
The conditions noted are these: protein: recombinant; tags: N-terminal GST; dsDNA, one strand shown. The procedure, abridged: as §1

The target in a further assay is ETV6 (Homo sapiens, UniProt P41212 1-452). To be noted: protein: recombinant; tags: N-terminal GST; dsDNA, one strand shown. The method, boiled down:
as §1

ELF4, sequence (Q99607 whole entry): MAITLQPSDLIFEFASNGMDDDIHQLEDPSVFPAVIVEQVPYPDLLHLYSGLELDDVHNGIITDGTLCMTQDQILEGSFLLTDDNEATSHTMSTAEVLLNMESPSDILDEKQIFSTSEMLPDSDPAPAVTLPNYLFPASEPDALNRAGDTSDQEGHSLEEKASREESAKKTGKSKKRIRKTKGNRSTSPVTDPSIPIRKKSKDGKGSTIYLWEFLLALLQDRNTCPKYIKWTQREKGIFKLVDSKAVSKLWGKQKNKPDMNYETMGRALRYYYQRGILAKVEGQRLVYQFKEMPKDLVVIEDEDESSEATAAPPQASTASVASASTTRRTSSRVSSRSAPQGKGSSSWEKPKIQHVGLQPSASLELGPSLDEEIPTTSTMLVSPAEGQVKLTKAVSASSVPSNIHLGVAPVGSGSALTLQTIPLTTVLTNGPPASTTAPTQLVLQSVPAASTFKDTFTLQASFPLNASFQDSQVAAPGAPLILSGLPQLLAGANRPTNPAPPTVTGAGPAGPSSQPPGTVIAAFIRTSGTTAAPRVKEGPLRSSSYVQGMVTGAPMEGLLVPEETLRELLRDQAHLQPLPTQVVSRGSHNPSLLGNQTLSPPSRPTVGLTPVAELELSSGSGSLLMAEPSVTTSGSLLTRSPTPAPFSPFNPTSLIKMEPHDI
ETV1, sequence (P50549 whole entry): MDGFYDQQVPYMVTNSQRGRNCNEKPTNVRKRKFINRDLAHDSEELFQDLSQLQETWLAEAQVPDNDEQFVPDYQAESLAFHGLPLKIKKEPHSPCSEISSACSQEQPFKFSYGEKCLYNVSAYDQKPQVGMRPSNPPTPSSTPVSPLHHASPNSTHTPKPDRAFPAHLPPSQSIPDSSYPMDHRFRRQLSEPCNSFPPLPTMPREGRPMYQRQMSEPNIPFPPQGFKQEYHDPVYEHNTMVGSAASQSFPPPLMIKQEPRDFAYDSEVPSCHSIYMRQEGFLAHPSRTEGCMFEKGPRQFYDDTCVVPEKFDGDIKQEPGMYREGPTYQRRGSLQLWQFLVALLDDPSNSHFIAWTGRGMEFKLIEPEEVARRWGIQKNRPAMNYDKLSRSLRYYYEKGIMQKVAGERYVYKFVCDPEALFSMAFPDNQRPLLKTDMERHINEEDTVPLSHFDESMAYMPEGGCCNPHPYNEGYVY
HSF1, sequence (Q00613 whole entry): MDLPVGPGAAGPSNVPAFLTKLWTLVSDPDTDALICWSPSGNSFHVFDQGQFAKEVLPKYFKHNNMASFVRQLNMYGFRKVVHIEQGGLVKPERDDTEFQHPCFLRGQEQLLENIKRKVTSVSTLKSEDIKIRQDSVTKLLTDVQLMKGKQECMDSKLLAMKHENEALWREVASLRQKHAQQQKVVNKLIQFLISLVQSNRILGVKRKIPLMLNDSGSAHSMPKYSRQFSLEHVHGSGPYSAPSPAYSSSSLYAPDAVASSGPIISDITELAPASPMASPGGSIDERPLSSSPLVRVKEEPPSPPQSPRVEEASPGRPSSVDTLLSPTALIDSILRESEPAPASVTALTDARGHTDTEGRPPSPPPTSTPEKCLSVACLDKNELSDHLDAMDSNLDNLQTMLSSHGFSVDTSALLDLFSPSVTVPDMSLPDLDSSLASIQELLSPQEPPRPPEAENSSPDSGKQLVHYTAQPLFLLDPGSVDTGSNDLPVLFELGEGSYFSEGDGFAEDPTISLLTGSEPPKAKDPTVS
ETV6, sequence (P41212 whole entry): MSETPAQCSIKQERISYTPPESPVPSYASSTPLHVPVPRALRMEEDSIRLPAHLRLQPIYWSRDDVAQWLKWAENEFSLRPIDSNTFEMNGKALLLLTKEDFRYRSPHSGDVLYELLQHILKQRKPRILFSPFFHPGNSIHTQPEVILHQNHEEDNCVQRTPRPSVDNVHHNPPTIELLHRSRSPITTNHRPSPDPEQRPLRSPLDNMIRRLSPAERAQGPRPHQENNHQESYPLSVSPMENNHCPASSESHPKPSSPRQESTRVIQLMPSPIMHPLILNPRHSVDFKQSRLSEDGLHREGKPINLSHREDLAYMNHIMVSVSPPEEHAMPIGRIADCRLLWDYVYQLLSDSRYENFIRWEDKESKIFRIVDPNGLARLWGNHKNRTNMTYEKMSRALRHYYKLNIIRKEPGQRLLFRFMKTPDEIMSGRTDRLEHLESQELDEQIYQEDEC
ETV5, sequence (P41161 whole entry): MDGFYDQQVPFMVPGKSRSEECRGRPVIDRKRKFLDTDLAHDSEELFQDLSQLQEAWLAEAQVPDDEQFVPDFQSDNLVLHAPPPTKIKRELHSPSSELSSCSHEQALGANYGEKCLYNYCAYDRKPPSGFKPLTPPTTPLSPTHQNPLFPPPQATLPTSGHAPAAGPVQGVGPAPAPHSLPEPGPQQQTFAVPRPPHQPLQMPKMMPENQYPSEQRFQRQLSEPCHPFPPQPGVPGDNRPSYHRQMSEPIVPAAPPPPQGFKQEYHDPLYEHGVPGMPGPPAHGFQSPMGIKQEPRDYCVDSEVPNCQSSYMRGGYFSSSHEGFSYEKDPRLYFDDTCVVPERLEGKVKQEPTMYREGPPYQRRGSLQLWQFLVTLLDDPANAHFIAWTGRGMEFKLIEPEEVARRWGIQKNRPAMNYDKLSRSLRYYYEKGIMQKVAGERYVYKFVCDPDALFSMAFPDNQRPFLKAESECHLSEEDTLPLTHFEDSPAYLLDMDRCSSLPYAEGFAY
CRX, sequence (O43186 whole entry): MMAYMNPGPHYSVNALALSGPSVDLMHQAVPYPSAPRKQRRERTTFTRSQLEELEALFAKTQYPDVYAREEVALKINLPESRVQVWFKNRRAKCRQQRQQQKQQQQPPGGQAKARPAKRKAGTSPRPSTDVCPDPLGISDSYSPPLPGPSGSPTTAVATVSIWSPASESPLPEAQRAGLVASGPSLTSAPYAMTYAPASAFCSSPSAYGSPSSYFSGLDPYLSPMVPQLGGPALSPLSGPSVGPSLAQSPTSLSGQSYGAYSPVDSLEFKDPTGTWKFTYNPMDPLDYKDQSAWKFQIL

Turning to CCGCTC, the binding signal in the assay with FEV is 1.61 fold enrichment (6-mer frequency, TF over GST control); with ETV5, 1.46 fold enrichment (6-mer frequency, TF over GST control); with HSF1 it was 1.24 fold enrichment (6-mer frequency, TF over GST control); with SPIC, 1.53 fold enrichment (6-mer frequency, TF over GST control); in the assay with ELF4, 1.6 fold enrichment (6-mer frequency, TF over GST control); in the assay with ELK4, 1.65 fold enrichment (6-mer frequency, TF over GST control). In addition, the binding signal with ETV2 was 1.52 fold enrichment (6-mer frequency, TF over GST control); in the assay with ELF3, 1.54 fold enrichment (6-mer frequency, TF over GST control); with CRX, 1.21 fold enrichment (6-mer frequency, TF over GST control); in the assay with ETV1, 1.45 fold enrichment (6-mer frequency, TF over GST control); in the assay with ERF, 1.66 fold enrichment (6-mer frequency, TF over GST control); with ETV3L, 1.74 fold enrichment (6-mer frequency, TF over GST control). Besides, the binding signal in the assay with ETS2 is 1.54 fold enrichment (6-mer frequency, TF over GST control); in the assay with SPDEF, 1.44 fold enrichment (6-mer frequency, TF over GST control); in the assay with ETV7 it was 1.42 fold enrichment (6-mer frequency, TF over GST control); in the assay with ELF5, 1.53 fold enrichment (6-mer frequency, TF over GST control); with ETV3, 1.46 fold enrichment (6-mer frequency, TF over GST control); in the assay with ETV6, 1.32 fold enrichment (6-mer frequency, TF over GST control).

These data come from publication PMC7862700, “An all-to-all approach to the identification of sequence-specific readers for epigenetic DNA modifications on cytosine”.
